According to PubChem BioAssay AID1117319 (Southern Research Institute, 2015):
The whole screen tested about 260,000 compounds, of which about 1,500 (0.58%) were called active. Another 5% or so got no clear call; they are omitted.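 How the source made its calls: active means inhibition above a set limit at one or more doses, reproduced on every date tested; inconclusive means results disagree between test dates, or hit never tested in dose response; inactive means the rest.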 Not all results are given here. Entries with a potency or affinity are not part of this list.

Molecular target: Virion infectivity factor (Human immunodeficiency virus type 1 group M subtype B (isolate BH10)) + Virion infectivity factor (Human immunodeficiency virus type 1 group M subtype B (isolate BRU/LAI)) + Virion infectivity factor (Human immunodeficiency virus type 1 group M subtype B (isolate PCV12)) + Virion infectivity factor (Human immunodeficiency virus type 1 group M subtype B (isolate HXB2)) + DNA dC->dU-editing enzyme APOBEC-3G (Homo sapiens) (UniProt P69720+P69721+P69722+P69723+Q9HC16)
Experiment: inhibitors of Vif binding to APOBEC3G peptide, primary screen, biochemical, TR-FRET, GST-Vif 1-94, biotin-A3G peptide, dose response retest (AID 1117319);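 further: Vif residues 1-94 fused to GST binding biotinylated APOBEC3G peptide 110-148; 0% = full assay without inhibitor and 100% = GST in place of GST-Vif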
Settings: stronger effect = higher value

inhibition, inactive:
Nc1ccc(S(=O)(=O)c2ccc(N)cc2)cc1 -4.69%
Nc1ccc(S(=O)(=O)c2cccc(N)c2)cc1 0.36%
COc1ccc(-c2csc3nc(C)nc(N4CCN(C(C)=O)CC4)c23)cc1OC -6.79%
COc1cc(S(=O)(=O)NC2CCCCC2)ccc1F -3.56%
COc1ccc(C2c3c(-c4ccccc4O)n[nH]c3C(=O)N2Cc2ccco2)cc1OC (configuration not stated) -4.89%
NC(=O)C[C@@H]1N[C@]2(C(=O)Nc3ccccc32)[C@@H]2C(=O)N(C3CCCCC3)C(=O)[C@H]12 6.65%
CC(C)[C@@H]1N[C@]2(C(=O)Nc3ccccc32)[C@@H]2C(=O)N(c3cccc(C(F)(F)F)c3)C(=O)[C@@H]21 7.45%
C=CCNC(=S)N/N=C/c1ccc(N(CC)Cc2ccccc2)cc1 -8.07%
CCOC(=O)c1cc(-c2cccc(C(F)(F)F)c2)nc2nc(SC)[nH]c(=O)c12 -8.37%
O=C(Nc1ccnn1C1CCN(Cc2ccc(C#CCCO)cc2)CC1)c1cccc(F)c1 4.84%
CCS(=O)(=O)Nc1ccc(NC(C)=O)cc1 10.1%
CNC(=O)CSc1nnc(-c2ccccc2)n1C -0.87%
Cc1oc(-c2cccc(Cl)c2)nc1CN1CCC(C(=O)N2CCN(c3ccccn3)CC2)CC1 6.2%
CCc1ccc(-c2nc(CN3CCC(C(=O)N4CCN(c5ccccn5)CC4)CC3)c(C)o2)cc1 -7.35%
CCOc1ccc2nc(NC(=O)C3CCCN(S(=O)(=O)c4c(C)noc4C)C3)sc2c1 (configuration not stated) -3.03%
Cc1cc(NC(=O)c2ccc(Cl)cc2)c(C)cc1O -1.13%
Cc1cc(C(c2ccc(O)cc2)c2cc(C)c(O)cc2C)c(C)cc1O 1.89%
CCOC(=O)c1c(S(=O)(=O)NCC2CCN(Cc3cccc(F)c3)CC2)c(C)n(C)c1C -4.42%
O=C(CCN1C(=O)/C(=C/c2ccccc2Cl)SC1=S)NC1=NCCS1 9.65%
O=C(CCN1C(=O)S/C(=C\c2cccs2)C1=O)NC1=NCCS1 25.6%
CCC1(c2ccc(F)cc2)NC(=O)N(CC(=O)NCc2ccc(C)cc2)C1=O (configuration not stated) -8.4%
COc1cccc(C(=O)N2CCN(C(=O)Cc3ccccc3)CC2)c1 -2.27%
CC1=NN(c2ccccc2)C(=O)/C1=C\c1cc(C)n(C)c1C 6.69%
Cc1ccc(Cn2nnc3c(=O)n(CC(=O)NCc4ccco4)cnc32)cc1 16.3%
O=C(Cn1cnc2c(nnn2Cc2ccccc2)c1=O)NCc1ccco1 -2%
NS(=O)(=O)c1ccc(N/N=C/c2ccccc2C(=O)O)c([N+](=O)[O-])c1 -3.72%
O=[N+]([O-])c1ccc(NCCCO)c(S(=O)(=O)N2CCOCC2)c1 -0.32%
NS(=O)(=O)c1ccc(N/N=C/c2ccc(O)cc2O)c([N+](=O)[O-])c1 -13.8%
CC(O)CNc1ccc([N+](=O)[O-])cc1S(=O)(=O)N1CCOCC1 (configuration not stated) 6.02%
O=C(CCNS(=O)(=O)c1ccc(Br)cc1)N1CCN(c2ccccc2O)CC1 0.32%
Cc1ccc(OCCOCCN2CCN(C)CC2)c([N+](=O)[O-])c1 6.13%
CCOC(=O)C1CCN(c2c(NCc3ccc(C(=O)NC4CCCC4)cc3)c(=O)c2=O)CC1 0.11%
COc1ccc(Cc2c(O)nc(SCC(=O)N3CCCCCC3)[nH]c2=O)cc1 -4.82%
Cc1cccc(NC(=O)/C=C/c2cccs2)n1 4.61%
O=C(/C=C/c1cccs1)Nc1cccc(NC(=O)/C=C/c2cccs2)n1 13.7%
Cc1nn(-c2ccc(Cl)cn2)c2c1C(=O)CC(C)(C)C2Br (configuration not stated) -0.39%
CO[C@@]12[C@@H]3N[C@@H]3CN1C1=C(C(=O)C(N)=C(C)C1=O)[C@@H]2COC(N)=O 5.83%
[O-][n+]1c2ccc3nonc3c2nn1-c1ccccc1Cl -0.31%
O=C(CSc1ccc(-c2ccccn2)nn1)Nc1nccs1 -5.9%
CCOCCCNC(=O)c1cccc(NC(=O)C2=C(C)OCCS2)c1 -0.24%
COc1cc(CC(=O)OCC(=O)Nc2ccc([N+](=O)[O-])cc2)cc(OC)c1OC 31.8%
COc1ccc([N+](=O)[O-])cc1NC(=O)COC(=O)Cc1cc(OC)c(OC)c(OC)c1 -5.64%
Cc1csc(SCC(=O)NC2CCS(=O)(=O)C2)n1 (configuration not stated) -3.32%
COc1cccc(NC(=O)CN2C(=O)COc3ccc(S(=O)(=O)N4CCOCC4)cc32)c1 0%
CC(=O)c1ccc(NC(=O)c2ccc(-n3cnnn3)cc2)cc1 -12.9%
CCOC(=O)c1cccc(NC(=O)c2ccc(-n3cnnn3)cc2)c1 -5.14%
COc1ccc(NC(=O)CCc2ccccc2)cc1S(=O)(=O)N1CCCCC1 2.14%
O=C(Nc1nc2ccccc2s1)c1ccc2c(c1)S(=O)(=O)c1ccccc1C2=O 28.5%
O=C(c1ccc(Br)o1)N1CCN(C/C=C/c2ccccc2)CC1 2.12%
C/C(=N\NC(=S)NCc1ccccc1)c1ccc(C(C)(C)C)cc1 9.19%
C/C(CCC(=O)O)=N/Nc1ccc([N+](=O)[O-])cc1[N+](=O)[O-] 5.85%
CN1CCN(C2=C(Cl)C(=O)N(Cc3ccccc3)C2=O)CC1 14.1%
CN1CCN(C2=C(NS(=O)(=O)c3ccccc3)C(=O)c3ccccc3C2=O)CC1 -3.21%
NC(=O)C1CCN(C2OC(=O)c3ccccc32)CC1 (configuration not stated) -1.56%
O=C1C(Cl)=C(NCCCN2CCOCC2)C(=O)c2ccccc21 3.39%
NC(=O)C1CCN(C2=C(NS(=O)(=O)c3ccc(Cl)cc3)C(=O)c3ccccc3C2=O)CC1 10.6%
CC(C)NC1=C(Cl)C(=O)c2ccccc2C1=O 2.61%
